In the supplement of paper PMC6555819:

The sequences below were run on VDR homodimer (NR concentration 270 nM) (assay: PBM binding z-score (relative to random genomic background probes); higher = stronger binding; sequences stand for … in GC…GCGATTGACAGCGTAGAATGAAGG).
How it was run: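 Binding z-scores take random background probes as their reference. They come from custom Agilent 4×180K protein-binding microarrays incubated 1 h with ligand-free nuclear receptor dimers, with antibodies against each partner (one per run) detecting binding. Scanned fluorescence was regression-normalized.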

Sequence	PBM binding z-score
TCGAGTAGGTTACGGGGTCATTCAGGGATGAAGA	5.89
CCGACTGGGTCAAAGGTTACCATACTCAGTACGA	0.82
CGTCCAAGGTCAATGTTAGGTCAGTGAAAGCATT	2.78
CAACCTAGGTCACGAAAGGTCAAAGTCGAATGAC	3.44
CGTCAAAGTTCACCTAAGGTAACGTAAAGCACGC	4.19
CCAGACAGGTGAAAGGTCACTCAGTCTGGTACGC	2.37
TTACCAAGGTGACCTGAGGTCGTTGATCCAACTC	3.65
CTCGAAAGGTCAGTTGAGGTGAGTATACGGATAA	1.63
CGTCCAAGGTCAGAGAGGTCATTGAATGCCGAGT	7.43
TAGCCTAGGTTATGCGGGCCAGTATAGTGTCGGC	-0.934
CCTACTGTGCCATTCAGAGGTCATTGATCATATG	3.56
CAAACTAGGTCAAAGGTCAAAGTAGAGCCAACCA	2.99
CCGAGTAGGTTACGTGGGGGCATTCAGTGCGAAT	2.85
TTACCAAGGTCAGCTGAGGTCGTTGATCCAACTC	4.14
AGTCAAAATTCACTAGGTAACGTAAGATTCAGCT	0.272
GCATATAGGTAATTCAAGGTGAAAGTCCGATTGT	0.292
GATACAGGGTGAGCTAGAGGCCAGAGTATGGAAA	-0.731
CCTAGCAGGCCAATCGGGGTCACTCAAGGCTTGA	4
ACTAGGTGGTCAGCTGAGGTCACACACAATTCGG	2.8
GCTTACGGGTCAAAGGTTAAAGCATGAATAGAAT	1.4

Sequence	PBM binding z-score
TCTAGTAGGTCACGGAGGTCACACACGACGGGTA	4.8
CCTACTGGGCCATTCAGAGGTTATTGATCATATG	0.749
CCTACTGGGCCACGTAAGGTCATTGATTCAGTGA	2.84
ACTAGTAGGTCAGCTGAGGTCACACACAATTCGG	5.23
CCTAGTTGGTCAAGCTCACACACGCTATAGGTAC	0.614
CCTTACGGGTCACTCCATGTTATAGCATCGGAGT	1.46
CCGAGTAGGTTACGAGGAGGCATTCAGTGCGAAT	-0.434
TGAATGAAGTTAAAGATCAGGGAACGTGGCGTCG	-0.533
CGTCCAAGGTCAAAGGTCAGGGAAGAGATGACGG	3.13
CCGAGTAGGTTACGAGGCGGCATTCAGTGCGAAT	-0.284
CAAACTAGGTCACCGTAAGGTCAAAGTCCGCATG	4.19
ACTAGCAGGTCAAGGGTCACTCAAGATTAGTCCG	2.56
ACTAGTGGGTCAGCTGAGGTCACACACAATTCGG	4.55
CCTTACGGGTCACTCAAGGTTATAGCATCGGAGT	1.75
TCGAGTAGGTTACGGCGGCATTCAGGGATGAAGA	-0.475
ATATGTAGGTTAGAGTCATTCAGAAAGTAGGGAA	0.387
CGAACGAGGTCAGAACAGGACAGTGAAGGATGAT	2.1
CCTACTGGGGCACGAAAGGTCATTGATTCAGTGA	2.34
CCTACTGGGCCATCAGGTGATTGATATCAACGTT	-0.474
